Source: PubChem BioAssay AID652057 (Broad Institute, 2013)
Hit rate of the full screen: of about 1,400 compounds, about 1,000 (71%) were called active. The rule behind the calls is not given here. The set was probably picked from earlier hits. A selection follows. Measured potencies and affinities stand elsewhere.

Experiment: blockers of HIV-1 envelope-mediated cell-cell fusion – cherry-pick, dose response (AID 652057)
Conditions: HeLa-JRFL Env/CEM21 cell fusion, luciferase; series mostly up to 35 µM; activity change, negative = inhibition: at the top concentration

Activity change, negative = inhibition, inactive:
COc1ccc(S(=O)(=O)n2ccc(-c3ccc(OCCN(C)c4ccccn4)cc3)n2)cc1 -11.7%
COc1ccccc1OCC(=O)c1[nH]c(C)c(C(C)=O)c1C -2.71%
O=C(c1ccccc1)N1CCC(c2nc(-c3ccc(S(=O)(=O)NCC4CCCO4)cc3)no2)CC1 (centres undefined) -19.1%
C[C@@H]1CN([C@H](C)CO)C(=O)c2c(c3ccccc3n2C)-c2ccccc2CO[C@@H]1CN(C)S(=O)(=O)c1cccc(F)c1 247% [at 18 µM]
C[C@@H]1CN([C@@H](C)CO)C(=O)c2cccc(NC(=O)c3ccc(-c4nccs4)cc3)c2O[C@H]1CN(C)CC1CC1 -19.5%
CCn1ncc(C2=NOC(C(=O)Nc3ccc(C)cc3)C2)c1C (centres undefined) -4.06%
C[C@H]1CN([C@@H](C)CO)C(=O)Cc2cc(N(C)C)ccc2O[C@H]1CN(C)CC1CC1 -11.9%
Cc1ccc2c(c1)C(=C(C#N)C#N)CCN2 -11.9%
O=C(Nc1ccc(N2CCN(C(=O)c3ccccc3)CC2)c(Cl)c1)c1cccnc1 -1.86% [at 16 µM]
CCCNC(=O)C[C@@H]1C[C@@H]2c3cc(NC(=O)Cc4ccncc4)ccc3O[C@@H]2[C@@H](CO)O1 13.7% [at 30 µM]
C[C@H](CO)N1C[C@H](C)[C@@H](CN(C)C(=O)NC2CCCCC2)Oc2c(cccc2N(C)C)C1=O -0.366%
CCCNC(=O)C[C@@H]1C[C@H]2c3cc(NC(=O)c4cccnc4)ccc3O[C@H]2[C@H](CO)O1 51.2%
C[C@@H]1CN([C@@H](C)CO)C(=O)c2cc(NC(=O)c3ccccc3)ccc2O[C@@H](C)CCCCO[C@H]1CN(C)Cc1ccc(C(=O)O)cc1 -13.2%
COc1ccc(CN(C)C[C@@H]2Oc3ccc(NC(=O)Nc4ccc(OC)cc4)cc3C(=O)N([C@H](C)CO)C[C@@H]2C)cc1 -26%
C[C@@H]1CCCCO[C@H](CN(C)C)[C@H](C)CN([C@@H](C)CO)C(=O)c2cc(NS(=O)(=O)c3cn(C)cn3)ccc2O1 31.6%
CNC[C@H]1Oc2c(NC(=O)Nc3ccc(C(F)(F)F)cc3)cccc2C(=O)N([C@@H](C)CO)C[C@H]1C 63.2%
O=C(N[C@@H]1CC[C@H](CCNS(=O)(=O)c2ccc(F)cc2)O[C@@H]1CO)C1CC1 1.98%
O=C(COC(=O)c1cc(S(=O)(=O)N2CCOCC2)ccc1O)NCc1ccc2c(c1)OCO2 -22%
CC(C)CNS(=O)(=O)c1ccc(CCC(=O)N2CCN(Cc3ccc4c(c3)OCO4)CC2)cc1 -33.2%
C[C@H]1NC(=O)[C@@]2(C)[C@H](c3ccccc3)[C@H]3COc4ccccc4[C@@H]3N2C1=O -5.75%
COCC(=O)N1C[C@@H](C)[C@H](OC)CN(C)C(=O)c2ccc(NC(=O)c3ccc(OC)cc3)cc2OC[C@@H]1C 0.438%
Nc1c(S(=O)(=O)c2ccccc2)cnc2c(-c3ccc(F)cc3)cnn12 167%
Cc1cc(Cl)ccc1OCC(=O)NNC(=O)C1CSC2(C)CCC(=O)N12 (centres undefined) -4.03%
O=C(Nc1cccc(F)c1)c1cc(S(=O)(=O)N2CCC(C(=O)O)CC2)ccc1F 9.32%
Nc1ncn([C@H]2C[C@H](O)[C@@H](CO)O2)c(=O)n1 12.8%
CCc1cc2c(NCc3ccco3)ncnc2s1 -10.4%
Nc1nc2c(ncn2[C@@H]2O[C@H](C(=O)NCC(c3ccccc3)c3ccccc3)[C@@H](O)[C@H]2O)c(=O)[nH]1 -7.59%
N#C[C@H]1[C@@H](c2ccccc2/C=C/c2ccccc2)[C@@H](CO)N1S(=O)(=O)c1cccc(F)c1 -24%
O=C(Nc1ccc(CN2CCS(=O)(=O)CC2)cc1)c1ccc(C(F)(F)F)cc1 -17.9%
Cc1ccc(-n2nnnc2-c2cnn(-c3ccc(F)cc3)c2C(F)(F)F)cc1 -20.2%
Cc1cccc(C)c1NC(=O)CCCSc1nnc(-c2ccc(Cl)cc2)n1-c1ccccc1 -36.5%
Cn1c(SCc2nc(-c3ccc(Cl)cc3)no2)nnc1-c1cccs1 -26.3%
COc1ccc(-c2c(C)nn3c(C(F)(F)F)cc(C)nc23)cc1 -9.71%
O=C(CN1CCN(Cc2ccc(Cl)cc2)C1=O)NCCCN1CCN(c2ccc(F)cc2)CC1 -19.3%
C[C@H]1CN([C@@H](C)CO)C(=O)c2cccc(NC(=O)C3CCCCC3)c2O[C@H]1CN(C)S(C)(=O)=O 12.7%
COCC(=O)N(C)C[C@H]1Oc2ncc(Br)cc2C(=O)N([C@H](C)CO)C[C@H]1C 2.66%
CCCNC(=O)N1[C@H](C#N)[C@H](c2ccc(-c3ccc(C(=O)N(C)C)cc3)cc2)[C@@H]1CO -34.4%
CCCNC(=O)N1[C@H](C#N)[C@H](c2ccc(-c3cccc(OC)c3)cc2)[C@@H]1CO -9.82%
N#C[C@@H]1[C@H](c2ccc(-c3cccc(F)c3)cc2)[C@H](CO)N1C(=O)c1cccnc1 -19.2%
COc1ccccc1C#Cc1ccc([C@H]2[C@H](C#N)N(C(=O)C3CCCC3)[C@H]2CO)cc1 -0.57%
O=S(=O)(NCC[C@@H]1CC[C@@H](NS(=O)(=O)c2ccccc2Cl)[C@H](CO)O1)c1ccc(Cl)cc1 15.1%
O=S(=O)(NCC[C@H]1CC[C@H](NS(=O)(=O)c2ccccc2Cl)[C@H](CO)O1)c1ccc(Cl)cc1 12.1% [at 30 µM]
COc1ccc(OCC(=O)Nc2cc(-c3nn(C)c(=O)c4ccccc34)ccc2OC)cc1 -17.9%
COc1ccc(-c2nn(C)c(=O)c3ccccc23)cc1NC(=O)COc1ccccc1 12.3%
COc1ccc(NS(=O)(=O)c2ccc3c(c2)OCCO3)cc1OC -3.46%
COc1ccc(N2CCn3c2nc2c3c(=O)n(CCCc3ccccc3)c(=O)n2C)c(OC)c1 15% [at 16 µM]
CCOC(=O)C(C)Oc1cccc2c(=O)n(CC(=O)NCCc3ccc(OC)c(OC)c3)ccc12 (centres undefined) 17.4%
O=C(Cc1ccncc1)N[C@H]1CC[C@@H](CCn2cc(-c3ccccc3F)nn2)O[C@@H]1CO 12.9%
O=C(CCN1CCCCC1)N[C@H]1CC[C@H](CCn2cc(-c3ccccc3)nn2)O[C@@H]1CO 8.36%
COc1ccc(-c2cn(CC[C@H]3CC[C@H](NS(=O)(=O)c4ccccc4C)[C@H](CO)O3)nn2)cc1 -1.92%
O=C(CCN1CCCCC1)N[C@@H]1CC[C@@H](CCn2cc(-c3ccccc3)nn2)O[C@@H]1CO 8.65%
Cc1ccc(C2CC(=O)c3cnc(N4CCc5ccccc5C4)nc3C2)cc1 (centres undefined) -20.6%
COc1ccccc1N/C(N)=N/c1nc(CSc2ccc(C)cc2)cc(=O)[nH]1 -12.1%
COc1ccc(NC(=O)C2(C)CCN2Cc2ccccc2OC(F)F)cc1OC (centres undefined) -7.99%
CCCc1cc(C(=O)NCc2ccc(OC)cc2)no1 10.3%
CCCCCCCCCCn1c2c(c(=N)c3c1CCC3)CCC2 94.2% [at 16 µM]
C[C@H](CO)N1C[C@H](C)[C@@H](CN(C)CC2CC2)Oc2ccc(NS(C)(=O)=O)cc2CC1=O 14.9%
C[C@H](CO)N1C[C@H](C)[C@H](CN(C)Cc2ccccc2)Oc2c(NC(=O)Nc3ccc4c(c3)OCO4)cccc2C1=O 87%
C[C@@H]1CN([C@@H](C)CO)C(=O)c2cc(NC(=O)c3ccncc3)ccc2O[C@@H]1CN(C)Cc1ccncc1 -15.1%
C[C@@H]1CN([C@@H](C)CO)C(=O)c2cc(NC(=O)c3ccncc3)ccc2O[C@H]1CN(C)Cc1ccncc1 -2.02%
COc1ccc(NC(=O)CN2CCC(C(N)=O)(N3CCCCC3)CC2)cc1 -13.8%
CCc1ccc(C(=O)CN2C(=O)NC(C)(c3ccc(C)cc3)C2=O)cc1 (centres undefined) -3.01%
C=CC[n+]1c(-c2ccc(OC)c(OC)c2)csc1NNC(=O)Nc1ccccc1 22.5%
CC(=O)c1ccc([C@H]2C[C@@]34CN(C(=O)OC(C)(C)C)S(=O)(=O)[C@H]3C[C@H]2O4)cc1 -21.5%
CO[C@@H]1CN(C)C(=O)c2cc(NS(=O)(=O)c3ccc(C)cc3)ccc2OC[C@H](C)N(C(=O)NC(C)C)C[C@@H]1C 58.5%
O=C(C[C@@H]1C[C@H]2c3cc(NC(=O)C4CCC4)ccc3O[C@H]2[C@H](CO)O1)NCC(F)(F)F 23.8%
COc1ccc(N2CCN(C(=O)C3CCC(Cn4c(=S)[nH]c5ccccc5c4=O)CC3)CC2)cc1 (centres undefined) -2.4%
C[C@@H]1CN([C@H](C)CO)S(=O)(=O)c2ccc(C#Cc3cccc(F)c3)cc2O[C@@H]1CN(C)C(=O)CN1CCOCC1 -5.15%
Cc1[nH]c2ccccc2c1/C=N\NC(=O)c1ccccc1Cl 12.4%
CCn1c(/C=C/N(C)c2ccccc2)[n+](CC)c2ccc(Cl)cc21 -4.27%
O=C(C[C@H]1C[C@H]2c3cc(NC(=O)C4CCC4)ccc3O[C@H]2[C@H](CO)O1)NCc1ccc2c(c1)OCO2 -8.88%
Cc1nc2ccccc2c2oc(C(=O)NCc3ccc4c(c3)OCO4)cc12 14.1%
O=C(Nc1cc2c3c(c1)CC(=O)N3CCC2)c1ccc(Cl)cc1 36.2%
COC(=O)[C@]12CCCCC=C1N(Cc1ccco1)C(=O)[C@H](CC(=O)NCCc1ccccc1OC)C2 -2.88%
Cc1nn(C)c(Cl)c1NC(=O)OCc1ccc(Cl)cc1Cl 11.7%
COc1ccc(CCNC(=O)COC(=O)c2cccn2C)cc1 -14%
O=C(Nc1cccn(Cc2c(Cl)cccc2Cl)c1=O)c1ccc(Cl)cc1 33.5%
COc1ccccc1S(=O)(=O)Cc1ccc(C(=O)N2CCN(c3cccc(Cl)c3)CC2)o1 29.9%
O=C(c1ccccc1F)N1CCN(Cc2cccc(Cl)c2)CC1 -4.77%
Cc1ccc(NC(=O)c2ccc(OCC3CCCO3)cc2)cc1Cl (centres undefined) 107%
O=C(COc1ccc(-n2cnnn2)cc1)Nc1ccc(F)c(F)c1 -25.8%
Cn1c(CN2CCCCC2)nc2cc(NC(=O)c3ccc(Cl)cc3)ccc21 8.53%
COC(=O)[C@H](Cc1ccccc1)NC(=O)Cn1cnc(C(=O)Nc2ccc(C)c(C)c2)n1 4.14%
CNC[C@H]1Oc2c(NC(=O)Nc3ccc4c(c3)OCO4)cccc2C(=O)N([C@H](C)CO)C[C@@H]1C 1.72%
